Where a name gives a salt, the structure may show the parent alone. A number with no mark means an inactive call.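 How the source made its calls: for the amine columns active = adjusted P below 0.05 in both replicates with a change the same way and a mean fold change under 0.8 or over 1.25; inactive = the rest.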
The compounds below were run on Escherichia coli IAI1 (assay: fold change of Cadaverine concentration vs plate DMSO controls (fold change (ratio)); higher = more amine produced, active = hit call of the paper (significant change in both replicates, either direction)). Conditions: incubation time: 27 h, anaerobic, 37 °C.
Outline: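 Each value is the fold change relative to DMSO-only wells on the same plate. Four gut bacterial strains were grown anaerobically in mGAM at 37 °C for 27 h in 80 µL wells, starting at OD 0.1 before a 1:1 dilution, with compounds at 20 µM final (sweeteners 50 µM). Whole cultures were extracted with cold acetonitrile/methanol containing 0.1% formic acid, centrifuged, and amines were quantified by LC–triple-quadrupole MS (dynamic MRM) against external calibration curves with within-batch drift correction. Values are means of 2 biological replicates.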

Row | SMILES | fold change of Cadaverine concentration
1 | OC[C@H]1O[C@@H](O[C@H]2[C@H](O)[C@@H](O)[C@H](O)O[C@@H]2CO)[C@H](O)[C@@H](O)[C@H]1O [Lactose] (50 µM) | 0.984
2 | C[C@@]12CC[C@@H]3[C@@](CC[C@H]4[C@@]3(C)CCC[C@@]4(C)C(=O)O)(CC1=O)C2 [Iso-Steviol] (50 µM) | 0.963
3 | CCCCOc1ccc(C(=O)CCN2CCCCC2)cc1 [Dyclonine hydrochloride] (20 µM) | 0.995
4 | CN(C)c1nc(N(C)C)nc(N(C)C)n1 [Altretamine] (20 µM) | 1.01
5 | c1ccc(CNc2ncnc3nc[nH]c23)cc1 [Aminopurine, 6-benzyl] (20 µM) | 1.02
6 | OCCN1CCN(CC/C=C2/c3ccccc3Sc3ccc(C(F)(F)F)cc32)CC1 [Flupentixol dihydrochloride cis-(Z)] (20 µM) | 0.852
7 | Cc1onc(-c2ccccc2)c1C(=O)N[C@@H]1C(=O)N2[C@@H]1SC(C)(C)[C@@H]2C(=O)O [Oxacillin sodium] (20 µM) | 1.01
8 | Cc1ccc(Cl)c(Nc2ccccc2C(=O)O)c1Cl [Meclofenamic acid sodium salt monohydrate] (20 µM) | 1.03
9 | Clc1ccc(C(Cn2ccnc2)OCc2c(Cl)cccc2Cl)c(Cl)c1 (centres undefined) [Isoconazole] (20 µM) | 0.966
10 | NNc1nncc2ccccc12 [Hydralazine hydrochloride] (20 µM) | 0.997
11 | O=C(O)CCC(=O)c1ccc(-c2ccccc2)cc1 [Fenbufen] (20 µM) | 0.969
12 | C[C@]12CCC(=O)C=C1C=C[C@@H]1[C@@H]2CC[C@@]2(C)[C@H]1CC[C@@]21CCC(=O)O1 [Canrenone] (20 µM) | 0.878
13 | CCN(CCO)CCCC(C)Nc1ccnc2cc(Cl)ccc12 (centres undefined) [Hydroxychloroquine sulfate] (20 µM) | 0.999
14 | C[C@@H](O)[C@H]1C(=O)N2C(C(=O)O)=C(S[C@@H]3CN[C@H](C(=O)N(C)C)C3)[C@H](C)[C@H]12 [Meropenem] (20 µM) | 0.971
15 | COc1cc(C(=O)OCCCN2CCCN(CCCOC(=O)c3cc(OC)c(OC)c(OC)c3)CC2)cc(OC)c1OC [Dilazep dihydrochloride] (20 µM) | 0.968
16 | CCOC(=O)n1ccn(C)c1=S [Carbimazole] (20 µM) | 0.98
17 | CCOC(=O)CC(=O)N1CCSC1COc1ccccc1OC (centres undefined) [Moguisteine] (20 µM) | 1
18 | CN[C@@H]1[C@@H](O[C@H]2O[C@H](CO)[C@@H](N)[C@H](O)[C@H]2O)OC2C[C@@H](N)[C@@H](O[C@H]3[C@H](O)[C@@H](O)[C@H](N)C[C@@H]3N)OC2[C@@H]1O (some centres undefined) [Apramycin] (20 µM) | 1
19 | Cc1c(OCC(F)(F)F)ccnc1C[S+]([O-])c1nc2ccccc2[nH]1 (centres undefined) [Lansoprazole] (20 µM) | 1.03
20 | Cn1c(=O)cc(N2CCC[C@@H](N)C2)n(Cc2ccccc2C#N)c1=O [Alogliptin benzoate] (20 µM) | 0.992

Row | SMILES | fold change of Cadaverine concentration
21 | Nc1nc(F)nc2c1ncn2[C@@H]1O[C@H](CO)[C@@H](O)[C@@H]1O [Fludarabine] (20 µM) | 0.91
22 | CCN(Cc1ccncc1)C(=O)C(CO)c1ccccc1 (centres undefined) [Tropicamide] (20 µM) | 0.991
23 | CNC1(C)C2CCC(C2)C1(C)C (centres undefined) [Mecamylamine hydrochloride] (20 µM) | 0.968
24 | CC1=NN(c2ccccc2)C(=O)C1 [Edaravone] (20 µM) | 0.986
25 | Nc1ccn([C@@H]2O[C@H](CO)[C@@H](O)C2(F)F)c(=O)n1 [Gemcitabine] (20 µM) | 1.02
26 | CCCC(CCC)C(=O)O[C@H]1C[C@H]2CC[C@@H](C1)[N+]2(C)C [Anisotropine Methylbromide] (20 µM) | 0.948
27 | COc1c(N2CCNC(C)C2)c(F)cc2c(=O)c(C(=O)O)cn(C3CC3)c12 (centres undefined) [Gatifloxacin] (20 µM) | 0.264 (active)
28 | OC(CNCC(O)C1CCc2cc(F)ccc2O1)C1CCc2cc(F)ccc2O1 (centres undefined) [Nebivolol hydrochloride] (20 µM) | 0.955
29 | COc1ccccc1O [Guaiacol] (20 µM) | 1.02
30 | COc1ccc(CC2c3cc(OC)c(OC)cc3CC[N+]2(C)CCC(=O)OCCCCCOC(=O)CC[N+]2(C)CCc3cc(OC)c(OC)cc3C2Cc2ccc(OC)c(OC)c2)cc1OC (centres undefined) [Atracurium besylate] (20 µM) | 1
31 | O=C(O)Cc1cc(I)c(Oc2ccc(O)c(I)c2)c(I)c1 [Tiratricol] (20 µM) | 1.03
32 | COc1cc(/C=C/C(=O)N2CCN(CC(=O)N3CCCC3)CC2)cc(OC)c1OC [Cinepazide maleate] (20 µM) | 0.933
33 | C[C@H](CCC(=O)O)[C@H]1CC[C@H]2[C@@H]3C(=O)C[C@@H]4CC(=O)CC[C@]4(C)[C@H]3CC(=O)[C@]12C [Dehydrocholic acid] (20 µM) | 0.982
34 | CN1CCOC(c2ccccc2)c2ccccc2C1 (centres undefined) [Nefopam hydrochloride] (20 µM) | 0.943
35 | CCOc1ccc(NC(N)=O)cc1 [(4-Ethoxyphenyl)urea] (50 µM) | 1.11
36 | CCCCOc1ccc(CC(=O)NO)cc1 [Bufexamac] (20 µM) | 0.965
37 | CCOc1ccc2ccccc2c1C(=O)N[C@@H]1C(=O)N2[C@@H]1SC(C)(C)[C@@H]2C(=O)O [Nafcillin sodium salt monohydrate] (20 µM) | 1.02
38 | c1ccc2cc3c(ccc4ccccc43)cc2c1 [Benz[a]anthracene] (20 µM) | 0.963
39 | CC(C)NC[C@H](O)COc1cccc2ccccc12 [(S)-(-)-Propranolol hydrochloride] (20 µM) | 0.968

From the supplement of paper PMC12494721
